Measured values reported in the supplement of paper PMC8371130.
Where a name gives a salt, the structure may show the parent alone.

Test system: HL-1
Assay: relative cell viability (CellTiter-Glo) vs DMSO control (% of DMSO control); higher = more viable cells
Method in brief: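 In 384-well plates, 1000 HL-1 mouse atrial cardiomyocytes per well were plated with compounds at 40, 200, 1000 or 5000 nM in 0.01% DMSO. Hypoxia at 1% O2 for 48 h began one day later and was followed by 24 h of reoxygenation, with parallel plates held in normoxia. CellTiter-Glo luminescence gave cell viability relative to vehicle-treated control cells.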

[1] = oxygen condition: hypoxia 48 h (1% O2) + reoxygenation 24 h, 40 nM
[2] = oxygen condition: hypoxia 48 h (1% O2) + reoxygenation 24 h, 200 nM
[3] = oxygen condition: hypoxia 48 h (1% O2) + reoxygenation 24 h, 1000 nM
[4] = oxygen condition: hypoxia 48 h (1% O2) + reoxygenation 24 h, 5000 nM
[5] = oxygen condition: normoxia 72 h, 40 nM
[6] = oxygen condition: normoxia 72 h, 200 nM
[7] = oxygen condition: normoxia 72 h, 1000 nM
[8] = oxygen condition: normoxia 72 h, 5000 nM

SMILES	relative cell viability [1]	relative cell viability [2]	relative cell viability [3]	relative cell viability [4]	relative cell viability [5]	relative cell viability [6]	relative cell viability [7]	relative cell viability [8]
O=C(O)c1cccnc1 [Niacin]	107	107	98	109	110	111	106	93.9
CCCNC(C)C(=O)Nc1c(C)csc1C(=O)OC (stereo unspecified) [Articaine HCl]	105	103	57.4	105	103	101	103	107
C=CC[C@@H]1/C=C(\C)C[C@H](C)C[C@H](OC)[C@H]2O[C@@](O)(C(=O)C(=O)N3CCCC[C@H]3C(=O)O[C@H](/C(C)=C/[C@@H]3CC[C@@H](O)[C@H](OC)C3)[C@H](C)[C@@H](O)CC1=O)[C@H](C)C[C@@H]2OC	102	105	102	101	109	106	106	105
N[C@@H]1CN(c2c(F)cc3c(=O)c(C(=O)O)cn([C@@H]4C[C@@H]4F)c3c2Cl)CC12CC2 [Sitafloxacin hydrate]	101	98.6	104	108	103	95.3	99	108
CCOC(=O)C1=C(COCCN)NC(C)=C(C(=O)OC)C1c1ccccc1Cl (stereo unspecified) [Amlodipine]	102	101	113	100	107	107	93.2	106
CCc1c2c(nc3ccc(OC(=O)N4CCC(N5CCCCC5)CC4)cc13)-c1cc3c(c(=O)n1C2)COC(=O)[C@]3(O)CC [Irinotecan HCl Trihydrate]	89	95.6	64.6	40.2	99	83.5	62.5	40.2
C[C@]12CCC(=O)C=C1[C@@H]1C[C@@H]1[C@H]1[C@@H]3[C@@H]4C[C@@H]4[C@@]4(CCC(=O)O4)[C@@]3(C)CC[C@@H]12 [Drospirenone]	104	104	109	105	103	112	100	104
COc1cc2c(cc1O)CC[C@@H]1[C@@H]2CC[C@]2(C)[C@@H](O)CC[C@@H]12 [2-Methoxyestradiol]	106	104	102	112	102	105	102	109
CN1CC(=O)N2[C@H](c3ccc4c(c3)OCO4)c3[nH]c4ccccc4c3C[C@@H]2C1=O [Tadalafil]	106	105	116	112	106	112	110	121
CCOC(=O)C1=C(C)NC(C)=C(C(=O)OC)C1c1cccc([N+](=O)[O-])c1 (stereo unspecified) [Nitrendipine]	95.9	106	98.1	107	107	103	104	111
Nc1cc(N2CCCCC2)nc(N)[n+]1[O-] [Minoxidil]	108	106	118	113	114	109	112	111
COCCOC(=O)C1=C(C)NC(C)=C(C(=O)OC(C)C)C1c1cccc([N+](=O)[O-])c1 (stereo unspecified) [Nimodipine]	109	108	109	107	108	109	103	104
O=S(=O)(O)c1cc(O)ccc1O [Ethamsylate]	105	101	105	109	96.6	101	96.8	107
COc1ccc2[nH]c([S@@+]([O-])Cc3ncc(C)c(OC)c3C)nc2c1 [Esomeprazole sodium]	94	93.2	106	106	94.1	96	100	114
CCN[C@H]1C[C@H](C)S(=O)(=O)c2sc(S(N)(=O)=O)cc21 [Dorzolamide HCL]	111	105	104	111	117	106	107	121
Oc1ccc(OC2CCCCO2)cc1 (stereo unspecified) [Deoxyarbutin]	103	104	107	113	103	102	113	109
CCOc1ccccc1OC(c1ccccc1)C1CNCCO1 (stereo unspecified) [Reboxetine mesylate]	105	102	105	122	115	99.7	108	119
CN1CCC(=C2c3ccccc3C=Cc3ccccc32)CC1 [Cyproheptadine HCl]	97.1	95.8	102	110	100	98.1	102	118
CC#CCn1c(N2CCC[C@@H](N)C2)nc2c1c(=O)n(Cc1nc(C)c3ccccc3n1)c(=O)n2C [Linagliptin]	96.7	103	104	105	106	105	107	106
Cc1cccc(CN2CCN(C(c3ccccc3)c3ccc(Cl)cc3)CC2)c1 (stereo unspecified) [Meclizine 2HCl]	101	108	98.5	107	101	109	111	103
C=CCNC(N)=S [Allylthiourea]	118	102	115	122	106	100	109	124
O=C(CCCN1CC=C(n2c(=O)[nH]c3ccccc32)CC1)c1ccc(F)cc1 [Droperidol]	94.9	102	105	103	97.3	97	93.9	106
